Measurements: PubChem BioAssay (EPA / NIEHS)
The source made the active and inactive calls. The calls were made as follows: active = hit-call score of the fitted dose curve at least 0.9, where 1 is the maximum; inactive = score below 0.9.

Columns and labels:
Details in all cases: mRNA level, 48 h; actives raise or lower the signal
[1] = read-out: Cytochrome P450 3A4 (Homo sapiens) (UniProt P08684); experiment: LTEA_HepaRG_CYP3A4: Life Technologies and Expression Analysis (LTEA) Assay for CYP3A4 using HepaRG (AID 2283487)
Summary of the method: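 CYP3A4 transcript measured by TaqMan qRT-PCR and normalized to three housekeeping genes after 48 h chemical exposure of human HepaRG cells. Top concentration 100 uM, half-log steps, 0.5% DMSO vehicle; gain or loss fitted against DMSO baseline.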

[2] = read-out: DNA damage-inducible transcript 3 (DDIT3), DDIT3 (gene 1649); experiment: LTEA_HepaRG_DDIT3: Life Technologies and Expression Analysis (LTEA) Assay for DNA damage-inducible transcript 3 (DDIT3) using HepaRG (AID 2283488)
Summary of the method: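 Changes in DDIT3 transcript, in either direction relative to 0.5% DMSO vehicle, were quantified by TaqMan qRT-PCR after 48 h chemical exposure of HepaRG cells at 8 concentrations, maximum 100 uM.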

[3] = read-out: Pro-epidermal growth factor (Homo sapiens) (UniProt P01133); experiment: LTEA_HepaRG_EGF: Life Technologies and Expression Analysis (LTEA) Assay for Epidermal growth factor (EGF) using HepaRG (AID 2283489)
Summary of the method: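 EGF expression changes in human HepaRG cells are scored by bidirectional fitting relative to 0.5% DMSO controls. Chemicals are tested at eight half-log concentrations up to 100 uM for 48 h in serum-free induction medium.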

[4] = read-out: Ezrin (EZR), EZR (gene 7430); experiment: LTEA_HepaRG_EZR: Life Technologies and Expression Analysis (LTEA) Assay for Ezrin (EZR) using HepaRG (AID 2283491)
Summary of the method: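 HepaRG, 48 h chemical exposure, 8-pt half-log series from 100 uM, 0.5% DMSO vehicle, duplicates. Read-out: EZR mRNA by TaqMan qRT-PCR (Fluidigm array), housekeeping-normalized; bidirectional curve fit vs DMSO baseline.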

[5] = read-out: Cytochrome P450 3A7 (Homo sapiens) (UniProt P24462); experiment: LTEA_HepaRG_CYP3A7: Life Technologies and Expression Analysis (LTEA) Assay for CYP3A7 using HepaRG (AID 2283492)
Summary of the method: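 Cells were thawed, plated, cultured 48 h, then treated for a further 48 h with chemicals (eight-point half-log series from 100 uM, 0.5% DMSO). RNA was isolated and CYP3A7 expression quantified by qRT-PCR normalised to ACTB, GAPDH and POLR2A.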

[6] = read-out: Fatty Acid-Binding Protein 1 (FABP1), FABP1 (gene 2168); experiment: LTEA_HepaRG_FABP1: Life Technologies and Expression Analysis (LTEA) Assay for Fatty Acid-Binding Protein 1 (FABP1) using HepaRG (AID 2283494)
Summary of the method: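 Differentiated human HepaRG cells were exposed in duplicate for 48 h in serum-free induction medium to 8-point half-log concentration series topping at 100 uM in 0.5% DMSO. FABP1 mRNA measured by TaqMan qRT-PCR, normalized to ACTB/GAPDH/POLR2A; bidirectional fit versus DMSO.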

[7] = read-out: Cytochrome P450 4A22 (Homo sapiens) (UniProt Q5TCH4); experiment: LTEA_HepaRG_CYP4A22: Life Technologies and Expression Analysis (LTEA) Assay for Cytochrome P450 4A22 (CYP4A22) using HepaRG (AID 2283495)
Summary of the method: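 Cryopreserved HepaRG cells, plated and cultured 48 h, then switched to serum-free induction medium and treated 48 h (duplicates, up to 100 uM, half-log steps, 0.5% DMSO). Expression change of CYP4A22 was fitted bidirectionally against vehicle.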

[8] = read-out: Cytochrome P450 7A1 (Homo sapiens) (UniProt P22680); experiment: LTEA_HepaRG_CYP7A1: Life Technologies and Expression Analysis (LTEA) Assay for Cytochrome P450 7A1 (CYP7A1) using HepaRG (AID 2283496)
Summary of the method: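 Gene expression endpoint in human HepaRG liver cells treated for 48 h with test chemicals (up to 100 uM, 0.5% DMSO). Values come from bidirectional concentration-response fitting versus DMSO.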

[9] = read-out: Glutathione S-Transferase (GSTA2), GSTA2 (gene 2939); experiment: LTEA_HepaRG_GSTA2: Life Technologies and Expression Analysis (LTEA) Assay for Glutathione S-Transferase (GSTA2) using HepaRG (AID 2283497)
Summary of the method: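 Human HepaRG cells, plated 48 h, then exposed in serum-free induction medium for 48 h to eight half-log concentrations up to 100 uM in 0.5% DMSO, duplicate. GSTA2 mRNA by qRT-PCR, normalized to ACTB/GAPDH/POLR2A; bidirectional fit versus DMSO.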

[10] = read-out: Glutamate-cysteine ligase catalytic (GCLC), GCLC (gene 2729); experiment: LTEA_HepaRG_GCLC: Life Technologies and Expression Analysis (LTEA) Assay for Glutamate-cysteine ligase catalytic (GCLC) using HepaRG (AID 2283498)
Summary of the method: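 Differentiated human HepaRG cells, plated 48 h then switched to serum-free induction medium, were exposed in duplicate for 48 h to 8 half-log concentrations topping at 100 uM in 0.5% DMSO. GCLC mRNA was quantified by qRT-PCR against ACTB, GAPDH and POLR2A.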

[11] = read-out: Glutamate-cysteine ligase regulatory (GCLM), GCLM (gene 2730); experiment: LTEA_HepaRG_GCLM: Life Technologies and Expression Analysis (LTEA) Assay for Glutamate-cysteine ligase regulatory (GCLM) using HepaRG (AID 2283500)
Summary of the method: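 Human liver HepaRG cultures receive test chemicals for 48 hours at up to 100 uM in 0.5% DMSO. GCLM expression is measured by qRT-PCR and analysed for increases or decreases against vehicle.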

[12] = read-out: Glutathione S-transferase M3 (GSTM3), GSTM3 (gene 2947); experiment: LTEA_HepaRG_GSTM3: Life Technologies and Expression Analysis (LTEA) Assay for Glutathione S-transferase M3 (GSTM3) using HepaRG (AID 2283501)
Summary of the method: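 Changes in GSTM3 expression, an oxidative-stress marker, were scored by bidirectional curve fitting against 0.5% DMSO vehicle. Human HepaRG cultures received chemicals for 48 h in duplicate, highest concentration 100 uM with half-log dilutions.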

[13] = read-out: Heat shock 70 kDa protein 1 (HSPA1A), gene 3303; experiment: LTEA_HepaRG_HSPA1A: Life Technologies and Expression Analysis (LTEA) Assay for Heat shock 70 kDa protein 1 (HSPA1A) using HepaRG (AID 2283502)
Summary of the method: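 HSPA1A induction in human HepaRG liver cells is measured after 48 h of chemical treatment (100 uM maximum, 0.5% DMSO vehicle). Expression comes from qRT-PCR normalized to endogenous controls.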

[14] = read-out: Hypoxia-inducible factor 1-alpha (Homo sapiens) (UniProt Q16665); experiment: LTEA_HepaRG_HIF1A: Life Technologies and Expression Analysis (LTEA) Assay for Hypoxia-inducible factor 1 (HIF1A) Trancription factor using HepaRG (AID 2283503)
Summary of the method: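 HepaRG, 48 h exposure, 8-pt half-log series from 100 uM, 0.5% DMSO vehicle, duplicates. Readout: HIF1A transcript by qRT-PCR (Fluidigm array), housekeeping-normalised. Bidirectional curve fit vs DMSO baseline.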

[15] = read-out: 3-Hydroxy-3-Methylglutaryl-CoA Synthase 2 (HMGCS2), HMGCS2 (gene 3158); experiment: LTEA_HepaRG_HMGCS2: Life Technologies and Expression Analysis (LTEA) Assay for 3-Hydroxy-3-Methylglutaryl-CoA Synthase 2 (HMGCS2) using HepaRG (AID 2283504)
Summary of the method: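 Expression of HMGCS2 in human HepaRG liver cells is measured by qRT-PCR 48 h after dosing (highest 100 uM, half-log series, 0.5% DMSO). Values come from bidirectional concentration-response fitting with DMSO as baseline.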

HGF (gene 3082) = experiment: LTEA_HepaRG_HGF: Life Technologies and Expression Analysis (LTEA) Assay for Hepatocyte Growth Facto (HGF) using HepaRG (AID 2283505)
Summary of the method: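 Gain or loss of HGF mRNA in human HepaRG liver cells after 48 h chemical exposure; eight concentrations up to 100 uM with 0.5% DMSO vehicle, quantified by TaqMan qRT-PCR.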

[16] = read-out: Insulin Like Growth Factor 1 (IGF1), IGF1 (gene 3479); experiment: LTEA_HepaRG_IGF1: Life Technologies and Expression Analysis (LTEA) Assay for Insulin Like Growth Factor 1 (IGF1) using HepaRG (AID 2283506)
Summary of the method: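 Using human HepaRG liver cells, IGF1 transcript induction or suppression is measured 48 h after dosing across eight concentrations capped at 100 uM. Values derive from bidirectional concentration-response fitting with DMSO as baseline.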

CYP3A5 (gene 1577) = experiment: LTEA_HepaRG_CYP3A5: Life Technologies and Expression Analysis (LTEA) Assay for CYP3A5 using HepaRG (AID 2283493)
Summary of the method: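 mRNA induction or loss of CYP3A5 assessed in HepaRG after 48 h dosing, 100 uM top concentration, duplicate wells; TaqMan qRT-PCR with ACTB, GAPDH, POLR2A normalization; 0.5% DMSO as negative control.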

[17] = read-out: Early growth response protein 1 (EGR1) transcription factor, EGR1 (gene 1958); experiment: LTEA_HepaRG_EGR1: Life Technologies and Expression Analysis (LTEA) Assay for Early growth response protein 1 (EGR1) transcription factor using HepaRG (AID 2283490)
Summary of the method: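 Differentiated human HepaRG cells in serum-free induction medium were exposed in duplicate for 48 h to eight concentrations (top 100 uM, half-log steps) in 0.5% DMSO. EGR1 mRNA was quantified by qRT-PCR, normalized to ACTB, GAPDH and POLR2A, and fitted bidirectionally versus DMSO.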

[18] = read-out: growth arrest and DNA damage 45 (GADD45G), GADD45G (gene 10912); experiment: LTEA_HepaRG_GADD45G: Life Technologies and Expression Analysis (LTEA) Assay for growth arrest and DNA damage 45 (GADD45G) using HepaRG (AID 2283499)
Summary of the method: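 Human hepatic HepaRG line treated 48 h with chemicals (eight concentrations, half-log steps from 100 uM); transcript induction or repression of GADD45G scored by qRT-PCR versus DMSO vehicle.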

Measured: AC50

Sequence of Hypoxia-inducible factor 1-alpha (Homo sapiens) (Q16665 whole entry, looked up): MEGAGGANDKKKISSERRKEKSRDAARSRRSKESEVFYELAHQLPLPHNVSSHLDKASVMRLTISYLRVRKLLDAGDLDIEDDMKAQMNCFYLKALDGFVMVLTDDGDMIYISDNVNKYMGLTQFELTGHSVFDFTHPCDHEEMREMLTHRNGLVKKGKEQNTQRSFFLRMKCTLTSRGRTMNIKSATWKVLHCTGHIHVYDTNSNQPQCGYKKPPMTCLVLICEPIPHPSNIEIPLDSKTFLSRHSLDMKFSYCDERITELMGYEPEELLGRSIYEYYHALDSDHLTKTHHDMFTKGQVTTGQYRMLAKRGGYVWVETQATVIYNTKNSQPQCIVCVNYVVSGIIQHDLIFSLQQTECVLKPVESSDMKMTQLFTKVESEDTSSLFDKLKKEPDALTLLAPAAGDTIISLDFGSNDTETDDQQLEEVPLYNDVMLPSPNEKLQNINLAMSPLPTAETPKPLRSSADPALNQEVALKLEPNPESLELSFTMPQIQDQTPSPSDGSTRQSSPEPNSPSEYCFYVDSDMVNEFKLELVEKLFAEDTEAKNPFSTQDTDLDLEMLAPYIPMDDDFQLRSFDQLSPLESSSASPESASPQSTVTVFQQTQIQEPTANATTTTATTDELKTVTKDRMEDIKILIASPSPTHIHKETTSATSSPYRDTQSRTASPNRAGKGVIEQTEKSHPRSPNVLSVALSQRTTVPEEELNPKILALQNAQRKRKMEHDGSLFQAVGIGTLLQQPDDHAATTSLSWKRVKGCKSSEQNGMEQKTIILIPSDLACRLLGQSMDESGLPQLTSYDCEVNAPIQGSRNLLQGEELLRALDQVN
Sequence of Cytochrome P450 3A7 (Homo sapiens) (P24462 whole entry, looked up): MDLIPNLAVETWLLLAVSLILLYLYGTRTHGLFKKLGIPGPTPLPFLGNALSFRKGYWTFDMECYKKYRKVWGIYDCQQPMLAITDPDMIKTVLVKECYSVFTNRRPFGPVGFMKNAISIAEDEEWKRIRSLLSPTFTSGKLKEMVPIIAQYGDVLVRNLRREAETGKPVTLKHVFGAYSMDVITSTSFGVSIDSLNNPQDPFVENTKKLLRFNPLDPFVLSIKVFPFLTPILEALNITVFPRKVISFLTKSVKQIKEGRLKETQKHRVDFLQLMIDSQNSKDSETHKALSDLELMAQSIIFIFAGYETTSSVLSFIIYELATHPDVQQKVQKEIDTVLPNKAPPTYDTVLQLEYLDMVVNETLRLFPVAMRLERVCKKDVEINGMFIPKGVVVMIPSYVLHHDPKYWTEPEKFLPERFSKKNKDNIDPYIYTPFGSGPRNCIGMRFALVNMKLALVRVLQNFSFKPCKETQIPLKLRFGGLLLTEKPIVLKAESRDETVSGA
Sequence of Cytochrome P450 3A4 (Homo sapiens) (P08684 whole entry, looked up): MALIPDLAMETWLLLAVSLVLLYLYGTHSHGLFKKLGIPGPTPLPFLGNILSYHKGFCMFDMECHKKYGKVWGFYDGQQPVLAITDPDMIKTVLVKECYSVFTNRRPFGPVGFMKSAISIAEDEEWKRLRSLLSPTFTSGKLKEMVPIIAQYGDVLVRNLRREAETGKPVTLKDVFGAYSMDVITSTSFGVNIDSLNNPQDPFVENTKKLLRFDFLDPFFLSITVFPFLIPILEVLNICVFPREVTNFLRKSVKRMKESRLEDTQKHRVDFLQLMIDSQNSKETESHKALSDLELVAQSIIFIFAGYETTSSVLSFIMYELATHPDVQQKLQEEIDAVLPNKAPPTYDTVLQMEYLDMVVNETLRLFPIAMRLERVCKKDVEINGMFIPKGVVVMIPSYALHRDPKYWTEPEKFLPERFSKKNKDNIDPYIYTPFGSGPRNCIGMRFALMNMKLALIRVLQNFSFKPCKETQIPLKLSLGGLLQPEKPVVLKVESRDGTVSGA

COS(=O)(=O)OC
inactive: [1] | [2] | [3] | [4] | [5] | [6] | [7] | [8] | [9] | [10] | [11] | [12] | [13] | [14] | [15] | HGF (gene 3082) | [16]

CC#Cc1cc(C)nc(Nc2ccccc2)n1
active: [1] 28.2 µM | [5] 41.6 µM | CYP3A5 (gene 1577) 15.6 µM | [6] 13.7 µM | [7] 1.05 µM | [8] 13.8 µM | [9] 28 µM | [10] 32.8 µM | [11] 50 µM | [12] 14.5 µM | [15] 32.5 µM | HGF (gene 3082) 50 µM | [16] 33.1 µM
inactive: [2] | [3] | [4] | [13] | [14]

O=C(N[C@H]1CN2CCC1CC2)c1cc2ccoc2cn1
inactive: [1] | [2] | [3] | [4] | [5] | [6] | [7] | [8] | [9] | [10] | [11] | [12] | [13] | [14] | [15] | HGF (gene 3082) | [16]

c1cc2ccc3cccc4ccc(c1)c2c34
inactive: [2] | [3] | [17] | [4] | CYP3A5 (gene 1577) | [6] | [7] | [8] | [9] | [10] | [11] | [12] | [13] | [14] | [15] | HGF (gene 3082) | [16]

O=C(O)C(F)(F)C(F)(F)C(F)(F)C(F)(F)C(F)(F)C(F)(F)C(F)(F)C(F)(F)F
inactive: [3] | [12] | [14]
active: [1] 81.7 µM | [2] 77.9 µM | [4] 77 µM | [5] 89 µM | [6] 81.1 µM | [7] 90 µM | [8] 86.7 µM | [9] 86.8 µM | [10] 75.3 µM | [18] 85.6 µM | [11] 77 µM | [15] 80.4 µM | HGF (gene 3082) 50 µM | [16] 77 µM

Cc1cccc([N+](=O)[O-])c1
inactive: [1] | [2] | [4] | [5] | CYP3A5 (gene 1577) | [6] | [9] | [10] | [11] | [12] | [13] | [14] | [15] | HGF (gene 3082) | [16]

C[C@]12CCC(=O)C=C1CC[C@@H]1[C@@H]2CC[C@@]2(C)[C@H]1CC[C@]2(C)O
active: [2] 80 µM | [7] 69.8 µM | [8] 1.9 µM | [15] 69 µM | [16] 11.3 µM
inactive: [1] | [3] | [4] | [5] | [6] | [9] | [10] | [11] | [12] | [13] | [14] | HGF (gene 3082)

CCOP(=S)(OCC)SCSC(C)(C)C
active: [5] 16.5 µM | [6] 50 µM | [8] 16.3 µM | [15] 14.7 µM
inactive: [1] | [2] | [3] | [7] | [9] | [10] | [11] | [12] | [13] | [14] | HGF (gene 3082) | [16]

O=S(=O)(O)C(F)(F)C(F)(F)C(F)(F)C(F)(F)C(F)(F)C(F)(F)F
active: [1] 34.9 µM | [5] 20.9 µM | [6] 9.02 µM | [7] 25.1 µM | [18] 3.41 µM | [14] 4.59 µM | [15] 30.1 µM
inactive: [2] | [3] | [4] | [8] | [9] | [10] | [11] | [12] | [13] | HGF (gene 3082) | [16]

C[C@]12CCC(=O)C=C1CC[C@@H]1[C@@H]2CC[C@]2(C)C(=O)CC[C@@H]12
active: [1] 30.8 µM | [6] 12.5 µM | [7] 72.7 µM | [8] 4.69 µM | [16] 50 µM
inactive: [2] | [3] | [4] | [5] | [9] | [10] | [11] | [12] | [13] | [15] | HGF (gene 3082)
